According to PubChem BioAssay (NCATS):
Inconclusive results are not listed. A number with no mark means an inactive call. Calls of active or inactive are those of the source. The call rests on the fitted dose curve; in most records, active means well fitted cell-killing curve with a large enough effect; inconclusive means small, poorly fitted or top-dose-only effect; inactive means flat fitted curve, though single readings scatter.

Test: Cellular viability qHTS for adrenocortical cancer (ACC) cell line SW-13 (AID 1963989); further: nearly all actives have a fitted effect of over 65% in size;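 on activity (max response): cells grown in serum-free medium with ITS supplement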
Settings: SW-13 ACC cells viability, CellTiter-Glo, 48 h; activity (max response): stronger effect = lower value
Method in brief: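 Viability was read as CellTiter-Glo luminescence after 48 h compound treatment (up to 46 uM final) of SW-13 cells grown serum-free; titration curves were fit with a four-parameter logistic model to give IC50 and efficacy.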
On the % scale 0 is the no-effect control and ±100 the full control effect; potency means the concentration at half of the fitted maximal effect.

In order of falling activity (max response):
1. Cc1nc(C2CCCCC2)c(-c2ccc(S(N)(=O)=O)c(F)c2)o1  16%
2. Cc1ccccc1-n1nc(-c2c(-c3ccc(F)cc3)nn3c2NC[C@@H](CO)C3)ccc1=O  12.4%
3. O=C(Nc1cccc(C(F)(F)F)c1)c1cccc2cc(Oc3cc(CO)ncn3)ccc12  9.86%
4. Cc1cccc(Nc2ccccc2C(=O)O)c1C  8.3%
5. CCc1c(C)[nH]c2c1C(=O)C(CN1CCOCC1)CC2 (stereo not given)  7.75%
6. O=C1C(CCS(=O)c2ccccc2)C(=O)N(c2ccccc2)N1c1ccccc1 (stereo not given)  7.53%
7. O=C(O)CNC(=O)c1ncc(-c2cccc(Cl)c2)cc1O  5.73%
8. COc1ccc(-c2cnc3c(-c4cccc5ncccc45)cnn3c2)cc1  5.61%
9. CC(C)n1c(/C=C/[C@@H](O)C[C@@H](O)CC(=O)O)c(-c2ccc(F)cc2)c2ccccc21  5.25%
10. CCCCCCCCCCC[C@@H](C[C@@H]1OC(=O)[C@H]1CCCCCC)OC(=O)[C@H](CC(C)C)NC=O  4.97%
11. Nc1cc(COc2c(Cl)cc(C[C@H](N)C(=O)O)cc2Cl)c2oc(-c3ccccc3)nc2c1  4.08%
12. Fc1ccc(C(c2ccc(F)cc2)N2CCNCC2)cc1  4.07%
13. CN1CCC(OC(c2ccccc2)c2ccccc2)CC1  0.851%
14. O=C(OCC(COC(=O)c1cccnc1)(COC(=O)c1cccnc1)COC(=O)c1cccnc1)c1cccnc1  -1.24%
15. CCC(=O)c1c(O)cc(O)cc1O  -1.99%
16. Cc1nc2c([nH]1)c(=O)n(C)c(=O)n2Cc1ccco1  -2.81%
17. CC1=C(C(=O)OC(C)C)C(c2cccc([N+](=O)[O-])c2)C(C(=O)OC2CN(C(c3ccccc3)c3ccccc3)C2)=C(N)N1 (stereo not given)  -4.04%
18. CCCCCC=CCC=CCCCCCCCC(=O)OCC  -4.47%
19. Cc1ccc2c(c1)c1c3n2CCNC3CCC1 (stereo not given)  -5.85%
20. CN1CCCCC1CCN1c2ccccc2Sc2ccc(S(C)=O)cc21 (stereo not given)  -6.63%
21. NS(=O)(=O)c1cc(C(=O)NN2C[C@H]3[C@H]4CCC(C4)[C@H]3C2)ccc1Cl  -7.57%
22. C[C@H](Nc1ncnc2nc[nH]c12)c1cc2ccc(F)cc2nc1-c1ccccn1  -8.13%
23. Cn1ncc(Cl)c1-c1cc(C(=O)N[C@H](CN)Cc2cccc(F)c2)sc1Cl  -8.31%
24. C/C(O)=C(\C#N)C(=O)Nc1ccc(C(F)(F)F)cc1  -8.43%
25. CCS(=O)(=O)N1CCC(C(C)n2c(C)c(C(=O)NCc3c(OC)cc(C)[nH]c3=O)c3ccccc32)CC1 (stereo not given)  -8.74%
26. O=C([C@@H](Cc1cccc(C(F)(F)F)c1)NS(=O)(=O)c1cc(F)c2c(c1)CCNC2)N1CCCC1  -8.82%
27. CC(C)OC(=O)c1cc2c(OCC(O)CNC(C)(C)C)cccc2[nH]1 (stereo not given)  -10.4%
28. CC(C)(C)CC(=O)OCC(=O)[C@@]1(O)CC[C@H]2[C@@H]3CCC4=CC(=O)C=C[C@]4(C)[C@H]3[C@@H](O)C[C@@]21C  -10.9%
29. C=C1/C(=C/C=C2\CCCC3(C)[C@@H]([C@H](C)/C=C/C=C/C(O)(CC)CC)CC[C@@H]23)C[C@@H](O)C[C@@H]1O (stereo not given in full)  -11%
30. O=C(/C=C/N1C[C@H]2C[C@@H]1CN2c1ccccn1)c1ccccc1O  -11.7%
31. CCCc1c(OCCCOc2ccc(OCC(=O)O)cc2)ccc(C(C)=O)c1O  -13.7%
32. O=C(CCN1CCN2CCCC2C1)N1c2ccccc2Sc2ccc(Cl)cc21 (stereo not given)  -13.8%
33. CCN(CCCCOC(=O)c1ccc(OC)c(OC)c1)C(C)Cc1ccc(OC)cc1 (stereo not given)  -18.6%
34. COCCCc1sc(-c2ccccc2)nc1C(=O)Nc1ccccc1-c1nc2cc(CN3CCCC3)cnc2s1  -19.6%
35. COc1ccc2nc(NC(=O)Nc3ccccc3)sc2c1  -20%
36. CCOc1ccc2nc(S(N)(=O)=O)sc2c1  -20.8%

For C=CC(=O)Nc1ccc(F)c(-c2ncnc3[nH]cc(C(=O)OCC)c23)c1, the Potency was 22.4 µM (active).
For COc1cc2c3c(n(CCCN4CCOCC4)c(=O)c2cc1OC)-c1cc2c(cc1C3=O)OCO2, the Potency was 2.51 µM (active).
In the case of COc1cc2c3c(n(CCCn4ccnc4)c(=O)c2cc1OC)-c1cc2c(cc1C3=O)OCO2, the Potency is reported as 0.0316 µM (active).
In the case of c1ccc(-c2ccc(C(c3ccccc3)n3ccnc3)cc2)cc1 (stereo not given), the Potency is reported as 18.4 µM (active).
